The panel holds about 79,000 compounds, 15% with a hit somewhere; the sample as a whole holds those more often. The source made the active and inactive calls. Cut-off read from the data, not from the text of the source: active = growth inhibition above about 70%; inactive = the rest.
Columns and labels:
[1] = NCI Yeast Anticancer Drug Screen. Data for the wt1 strain (AID 149);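 note: 0% = growth of vehicle-treated wt1 cultures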; conditions: S. cerevisiae wt1 strain (SPY 50644) growth inhibition, hits give high values
In short: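 wt1 strain grown with compound or vehicle; inhibition taken from the growth difference.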

[2] = NCI Yeast Anticancer Drug Screen. Data for the rad50EPP+ strain (AID 151);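 note: 0% = growth of vehicle-treated control cultures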; conditions: S. cerevisiae rad50 mutant strain, hits give high values
In short: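 Vehicle-normalised growth inhibition; rad50EPP+ yeast strain, altered in DNA damage repair, compound-treated.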

[3] = NCI Yeast Anticancer Drug Screen. Data for the mgt1 strain (AID 153); conditions: S. cerevisiae mgt1 mutant growth inhibition, hits give high values
In short: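 Vehicle-normalized growth inhibition is determined in mgt1 yeast, a strain selected for a defined alteration in DNA repair or cell cycle control.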

[4] = NCI Yeast Anticancer Drug Screen. Data for the rad50 strain (AID 155);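 note: 0% = growth of vehicle-only cultures of the same strain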; conditions: S. cerevisiae rad50 strain growth inhibition, hits give high values
In short: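 DNA repair mutant yeast, compound exposure, growth read-out; inhibition is taken relative to vehicle.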

[5] = NCI Yeast Anticancer Drug Screen. Data for the rad14 strain (AID 159);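 note: 0% = growth of vehicle-treated control cultures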; conditions: S. cerevisiae rad14 strain growth inhibition, hits give high values
In short: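 DNA repair-defective yeast, compound-exposed; % growth inhibition derived by comparison with vehicle-treated controls.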

[6] = NCI Yeast Anticancer Drug Screen. Data for the sgs1 mgt1 strain (AID 161);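 note: 0% = growth of cultures given vehicle only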; conditions: S. cerevisiae sgs1 mgt1 strain, hits give high values
In short: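 This yeast growth screen uses a strain with defined DNA-repair lesions; compound-treated growth is compared with vehicle-treated growth.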

[7] = NCI Yeast Anticancer Drug Screen. Data for the CLN2oe strain (AID 163);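 note: 0% = growth of vehicle-only control cultures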; conditions: S. cerevisiae CLN2oe strain, hits give high values
In short: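 Compounds are applied to yeast harbouring a defined cell-cycle control change; reduced growth compared with vehicle-treated controls gives the value.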

[8] = NCI Yeast Anticancer Drug Screen. Data for the cln2 rad14 strain (AID 165);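 note: 0% = growth equal to vehicle treated cultures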; conditions: S. cerevisiae cln2 rad14 strain, hits give high values
In short: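 Readout is yeast growth inhibition versus vehicle-treated controls, using a strain with cln2 and rad14 alterations exposed to compound.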

[9] = NCI Yeast Anticancer Drug Screen. Data for the bub3 strain (AID 167); conditions: S. cerevisiae bub3 mutant strain, hits give high values
In short: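 In this screen, a yeast mutant lacking normal mitotic checkpoint function is challenged with compound. Relative growth versus vehicle gives the inhibition value.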

[10] = NCI Yeast Anticancer Drug Screen. Data for the wt2 strain (AID 169);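 note: 0% = growth of vehicle-treated yeast cultures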; conditions: S. cerevisiae wt2 strain growth inhibition, hits give high values
In short: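 Against vehicle-treated controls, the growth of yeast exposed to each compound was compared, and the inhibition was recorded.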

[11] = NCI Yeast Anticancer Drug Screen. Data for the mlh1 strain (AID 171);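 note: 0% = growth of vehicle-treated control cultures of the same strain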; conditions: S. cerevisiae mlh1 strain growth inhibition, hits give high values
In short: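 Measured: yeast growth. Reference: vehicle-treated controls. Organism: strain with a defined alteration affecting DNA damage repair or cell cycle control, treated with compound.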

[12] = NCI Yeast Anticancer Drug Screen. Data for the sgs1 strain (AID 173);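 note: 0% = growth of vehicle-only control cultures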; conditions: S. cerevisiae sgs1 mutant, hits give high values
In short: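 Each compound was added to cultures of the altered yeast strain. Growth was recorded, and inhibition was derived by comparison with vehicle controls.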

[13] = NCI Yeast Anticancer Drug Screen. Data for the mlh1 rad18 strain (AID 175); conditions: S. cerevisiae mlh1 rad18 strain growth inhibition, hits give high values
In short: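 Genetically defined yeast (DNA repair-deficient) exposed to compounds; growth inhibition determined relative to vehicle.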

[14] = NCI Yeast Anticancer Drug Screen. Data for the rad18 strain (AID 177); conditions: S. cerevisiae rad18 mutant growth inhibition, hits give high values
In short: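 Vehicle-treated cultures served as the baseline for scoring compound-induced growth inhibition in DNA-repair-mutant yeast.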

[15] = NCI Yeast Anticancer Drug Screen. Data for the mec2-1 strain (AID 157); conditions: S. cerevisiae mec2-1 strain, hits give high values
In short: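 Mutant yeast (mec2-1) grown with compound; growth inhibition relative to vehicle control reported.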

[16] = at 5.0 µM (retest, dose inferred, filed as 0.5)
[17] = at 50.0 µM (retest, dose inferred, filed as 5.0)

Measured: growth inhibition

OC1C#CCSCC#C/C=C\1 (stereo not drawn)
active: [1]; at 100.0 µM 97% | [2]; at 100.0 µM 86% | [3]; at 100.0 µM 95% | [4]; [17] 100% | [4]; at 50.0 µM 81.3% | [4]; at 100.0 µM 97% | [5]; at 100.0 µM 98% | [6]; [17] 96% | [6]; at 50.0 µM 70.4% | [7]; at 100.0 µM 77% | [8]; [17] 93% | [9]; [17] 97% | [9]; at 50.0 µM 84.2% | [9]; at 100.0 µM 96% | [10]; at 100.0 µM 95% | [11]; at 100.0 µM 96% | [12]; at 100.0 µM 97% | [13]; [17] 100% | [13]; at 50.0 µM 79.2% | [14]; at 100.0 µM 92%
inactive: [1]; at 1.2 µM 9% | [1]; at 3.7 µM 3% | [1]; at 11.0 µM 14% | [1]; at 33.0 µM 55% | [2]; at 1.2 µM -22% | [2]; at 3.7 µM 15% | [2]; at 11.0 µM 13% | [2]; at 33.0 µM 23% | [3]; at 1.2 µM 9% | [3]; at 3.7 µM 2% | [3]; at 11.0 µM 14% | [3]; at 33.0 µM 43% | [4]; at 1.2 µM -24% | [4]; at 3.7 µM -17% | [4]; [16] 53% | [4]; at 11.0 µM 34% | [4]; at 33.0 µM 65% | [5]; at 1.2 µM 4% | [5]; at 3.7 µM 6% | [5]; at 11.0 µM 12% | [5]; at 33.0 µM 51% | [6]; [16] -4% | [7]; at 1.2 µM -22% | [7]; at 3.7 µM 3% | [7]; at 11.0 µM -15% | [7]; at 33.0 µM -3% | [8]; [16] 60% | [8]; at 50.0 µM 52% | [9]; at 1.2 µM -8% | [9]; at 3.7 µM -16% | [9]; [16] 16% | [9]; at 11.0 µM 17% | [9]; at 33.0 µM -10% | [10]; at 1.2 µM -21% | [10]; at 3.7 µM -17% | [10]; at 11.0 µM 6% | [10]; at 33.0 µM -9% | [11]; at 1.2 µM -1% | [11]; at 3.7 µM 4% | [11]; at 11.0 µM 15% | [11]; at 33.0 µM 46% | [12]; at 1.2 µM 20% | [12]; at 3.7 µM 11% | [12]; at 11.0 µM 27% | [12]; at 33.0 µM 67% | [13]; [16] 62% | [14]; at 1.2 µM -27% | [14]; at 3.7 µM -21% | [14]; at 11.0 µM 4% | [14]; at 33.0 µM 49%

c1cc(Nc2ccc3c(c2)OCO3)c2cc(C3CCCCC3)ccc2n1
inactive: [1]; at 1.2 µM 0% | [1]; at 3.7 µM 0% | [1]; at 11.0 µM -4% | [1]; at 33.0 µM -6% | [1]; at 100.0 µM 34% | [2]; at 1.2 µM 1% | [2]; at 3.7 µM -2% | [2]; at 11.0 µM -2% | [2]; at 33.0 µM -3% | [2]; at 100.0 µM 23% | [3]; at 1.2 µM -2% | [3]; at 3.7 µM -4% | [3]; at 11.0 µM -3% | [3]; at 33.0 µM -6% | [4]; at 1.2 µM 19% | [4]; at 3.7 µM -14% | [4]; [16] 4% | [4]; at 11.0 µM 5% | [4]; at 33.0 µM 5% | [4]; [17] 48% | [15]; at 1.2 µM -3% | [15]; at 3.7 µM -2% | [15]; [16] -8% | [15]; at 11.0 µM -4% | [15]; at 33.0 µM -2% | [15]; [17] 23% | [6]; [16] 0% | [6]; [17] 46% | [7]; at 1.2 µM 1% | [7]; at 3.7 µM 3% | [7]; at 11.0 µM -1% | [7]; at 33.0 µM 4% | [7]; at 100.0 µM 52% | [8]; [16] 40% | [8]; [17] 46% | [9]; at 1.2 µM -1% | [9]; at 3.7 µM -3% | [9]; [16] 10% | [9]; at 11.0 µM -2% | [9]; at 33.0 µM 8% | [10]; at 1.2 µM 0% | [10]; at 3.7 µM -1% | [10]; at 11.0 µM -2% | [10]; at 33.0 µM 0% | [11]; at 1.2 µM -1% | [11]; at 3.7 µM -1% | [11]; at 11.0 µM -2% | [11]; at 33.0 µM 2% | [12]; at 1.2 µM -1% | [12]; at 3.7 µM -2% | [12]; at 11.0 µM -7% | [12]; at 33.0 µM 5% | [13]; [16] 7% | [14]; at 1.2 µM -3% | [14]; at 3.7 µM -7% | [14]; at 11.0 µM -14% | [14]; at 33.0 µM -16%
active: [3]; at 100.0 µM 85% | [4]; at 50.0 µM 99.3% | [4]; at 100.0 µM 73% | [15]; at 50.0 µM 99.5% | [15]; at 100.0 µM 72% | [6]; at 50.0 µM 99.2% | [8]; at 50.0 µM 98.7% | [9]; [17] 98% | [9]; at 50.0 µM 98.6% | [9]; at 100.0 µM 74% | [10]; at 100.0 µM 81% | [11]; at 100.0 µM 82% | [12]; at 100.0 µM 86% | [13]; [17] 73% | [13]; at 50.0 µM 99.5% | [14]; at 100.0 µM 85%

Source: PubChem BioAssay (NCI)
